{
  "source": "ChEMBL document CHEMBL4513216",
  "about": "“Probing the Open Global Health Chemical Diversity Library for Multistage-Active Starting Points for Next-Generation Antimalarials” (ACS Infect Dis, 2020)",
  "note": "Hit rate of the full screen: of about 69,000 compounds, about 8,600 (12%) showed an effect of 50% or more. This is one part of a sample in which strong results are shown more often than they occur.",
  "data": [
    {"system": "Plasmodium berghei", "experiment": "Screen against P. berghei liver stage (PbLuc), transformed with Luciferase, at 10uM", "assay_type": "functional, HepG2", "conditions": "tested at 10 uM", "units": {"INHIBITION": "%"}, "values": [
      {"smiles": "FC(F)(F)C1CCCn2c(CNCc3ccco3)nnc21", "note": "(configuration not stated)", "INHIBITION": 45.3},
      {"smiles": "CN(C)C(=O)CCc1cncc(C2CCCN2Cc2ccccn2)n1", "note": "(configuration not stated)", "INHIBITION": -1.85},
      {"smiles": "CCCNC(=O)[C@@H]1CCCN1[C@@H](C(=O)NC)C1CC1", "INHIBITION": -20.8},
      {"smiles": "CC1c2ncc(COc3cccnc3)n2CCN1C(=O)C1=CCCC1", "note": "(configuration not stated)", "INHIBITION": -7.11},
      {"smiles": "NCc1cn(CC2CCCN(C(=O)CC3=CCCCC3)C2)nn1", "note": "(configuration not stated)", "INHIBITION": 58.5},
      {"smiles": "COc1cc(C2SCC(=O)Nc3ccsc32)cc(OC)c1OC", "note": "(configuration not stated)", "INHIBITION": 29.4},
      {"smiles": "c1cc(CN2CCC(n3cc(CN4CCCC4)nn3)CC2)cs1", "INHIBITION": 42.1},
      {"smiles": "c1ccc2nc(NCC3(N4CCOCC4)CCSC3)cnc2c1", "note": "(configuration not stated)", "INHIBITION": 46.6},
      {"smiles": "Cc1nc2cc(C(=O)N3CCCC(n4ccnc4)C3)ccc2n1C", "note": "(configuration not stated)", "INHIBITION": 33.3},
      {"smiles": "CC(C)(C)C(=O)N1C[C@H](c2ccsc2)[C@H]2CN(Cc3cccs3)CC[C@H]21", "INHIBITION": 54.6},
      {"smiles": "COc1cc(-c2cnnc(NCCCOC(C)C)n2)cc(OC)c1OC", "INHIBITION": 57.9},
      {"smiles": "CC(C)N(C)Cc1cnc2n1CCN(CCc1ccccc1)C2", "INHIBITION": 8.47},
      {"smiles": "O=C(O)CCc1cc2n(n1)CCCN(C(=O)c1cc3ccccc3s1)C2", "INHIBITION": 67.9},
      {"smiles": "Cc1ccnn1CCC(=O)N1CCN(C2CCc3ccccc3C2)CC1", "note": "(configuration not stated)", "INHIBITION": -5.08},
      {"smiles": "Cc1cc(S(=O)(=O)NCC(C)(C)N)c(F)cc1F", "INHIBITION": 48.8},
      {"smiles": "CC(=O)NC(C)C(=O)Nc1ccc(OCc2cccc(F)c2)cc1C", "note": "(configuration not stated)", "INHIBITION": 26.5},
      {"smiles": "O=C(NCCN1CCNC1=O)c1cc(-c2ccc(O)cc2)n[nH]1", "INHIBITION": 10.7},
      {"smiles": "Fc1cccc(N2CCOC3(CCCN(c4nncs4)C3)C2)c1", "note": "(configuration not stated)", "INHIBITION": -22.5},
      {"smiles": "CCOc1cc(C)nc(N2CCN(C(=O)c3cnc[nH]3)CC2)n1", "INHIBITION": -3.2},
      {"smiles": "O=C(NCc1ccco1)[C@@]12CCO[C@@H]1CCN(Cc1ccccn1)C2", "INHIBITION": -34.7},
      {"smiles": "CC(C)N(C)Cc1cn2c(n1)CN(C(=O)c1ccc[nH]1)CC2", "INHIBITION": 63.7},
      {"smiles": "CN(Cc1cccc(O)c1)C(=O)Nc1cccnc1N1CCCC1", "INHIBITION": 33.3},
      {"smiles": "CN(C)C(=O)CCNC(=O)NCc1ccc(Br)cc1Cl", "INHIBITION": 47.6},
      {"smiles": "CC1c2ncc(Cn3cccn3)n2CCN1S(C)(=O)=O", "note": "(configuration not stated)", "INHIBITION": 43},
      {"smiles": "Cc1nn(C)c(C)c1-c1ccnc(N2CCCN(CC(C)C)CC2)n1", "INHIBITION": 24.3},
      {"smiles": "CC(=O)N1CCC(C(=O)c2cc(C)cnc2N)CC1", "INHIBITION": 39.2},
      {"smiles": "Cc1cnn(CC2CCCN2C(=O)c2n[nH]c(=O)c3ccccc23)c1", "note": "(configuration not stated)", "INHIBITION": -4.16},
      {"smiles": "COc1ccc(CN2CC[C@@]3(C2)[C@H](O)CN(C)S3(=O)=O)cc1F", "INHIBITION": 20.7},
      {"smiles": "Cc1ccc(CC(=O)NC(C)C(=O)N2CCS(=O)(=O)CC2)cc1", "note": "(configuration not stated)", "INHIBITION": -11.1},
      {"smiles": "Cc1nc(C)n(CC2CN(Cc3nc4ccccc4n3C)CCO2)n1", "note": "(configuration not stated)", "INHIBITION": 22.3},
      {"smiles": "CC(C)Cn1cc2nc(N3CCC(O)CC3)[nH]cc-2c1=O", "INHIBITION": 66.5},
      {"smiles": "CCc1nc(CNC2CCN(c3ccc(OC)cc3)CC2)cs1", "INHIBITION": 34},
      {"smiles": "CC(C)Cc1cc(NC(=O)c2cccnc2)n(C)n1", "INHIBITION": -10.6},
      {"smiles": "COc1cc(C)sc1C(=O)N1CCC(Nc2cccnc2)CC1", "INHIBITION": 18.5},
      {"smiles": "COCCN1CCc2cc(C(=O)NC(C)C)c(NCC(C)C)nc2CC1", "INHIBITION": 74.9},
      {"smiles": "CO[C@@H]1CC[C@H]2[C@H]1OCCN2C(=O)c1ccc(C)nc1", "INHIBITION": 67},
      {"smiles": "CNC(=O)CN([C@H]1C[C@H]2CCOC[C@H]2C1)S(=O)(=O)c1ccccc1", "INHIBITION": 19.2},
      {"smiles": "COCC(C)NC(=O)c1sccc1-n1cnnn1", "note": "(configuration not stated)", "INHIBITION": 36.5},
      {"smiles": "COc1ccc(N2CCN(C(=O)NC(C)c3nncn3C)CC2)cc1", "note": "(configuration not stated)", "INHIBITION": 19.4},
      {"smiles": "COc1cccc(NC(=O)N2CCC(O)(C(F)(F)F)C2)c1", "note": "(configuration not stated)", "INHIBITION": 79.1},
      {"smiles": "CC(C)C(N)C1=NC(=C2N=CN=N2)NO1", "note": "(configuration not stated)", "INHIBITION": 8.11},
      {"smiles": "CN(Cc1cccc(F)c1)C(=O)CN1CCCC(Cn2cncn2)C1", "note": "(configuration not stated)", "INHIBITION": 75.2},
      {"smiles": "COc1cc(C(=O)N2CCC(O)(CN3CCOCC3)C(C)(C)C2)ccn1", "note": "(configuration not stated)", "INHIBITION": 7.93},
      {"smiles": "O=C1c2cccnc2OC(CN2CCOCC2)CN1CC1CC1", "note": "(configuration not stated)", "INHIBITION": 24.5},
      {"smiles": "CCN(C)C1COC2(CCN(C(=O)c3cccc(Cl)c3)CC2)C1", "note": "(configuration not stated)", "INHIBITION": 0.112},
      {"smiles": "O=C(C1CCC2(CCN(CC3CC3)CC2)O1)N1CCCC1", "note": "(configuration not stated)", "INHIBITION": 1.34},
      {"smiles": "COc1ccc(CN2C[C@H]3CCC[C@@H](CN(C)C)[C@H]3C2)cn1", "INHIBITION": 34.6},
      {"smiles": "O=C1Nc2ccccc2CC12CCCN2Cc1cccnc1", "note": "(configuration not stated)", "INHIBITION": -2.28},
      {"smiles": "Cc1nc(Nc2ncc(C)s2)cc(C2CCCN2)n1", "note": "(configuration not stated)", "INHIBITION": 67.15},
      {"smiles": "O=c1[nH]c(NCc2cccc(OC(F)F)c2)nc2c1CCNC2", "INHIBITION": 88},
      {"smiles": "COCc1nc(C(=O)OCC2CCN(c3ccccc3)C2)cs1", "note": "(configuration not stated)", "INHIBITION": 18.3},
      {"smiles": "Cc1ccnc(OC[C@@]23CCO[C@@H]2CCN(c2ncccn2)C3)n1", "INHIBITION": 23.3},
      {"smiles": "COc1ccc(CN2CC(O)CN(C(=O)OCC(C)(C)C)CC2=O)cc1", "note": "(configuration not stated)", "INHIBITION": -15.6},
      {"smiles": "Cc1nc(C(C)n2cc3[nH]cccc-3c2=O)cs1", "note": "(configuration not stated)", "INHIBITION": 33.7},
      {"smiles": "O=C(c1ccccn1)N1C[C@H]2CCC[C@@]2(COCC2CCOCC2)C1", "INHIBITION": 45.1},
      {"smiles": "CC(=O)N1CC(C)CN(C(=O)c2cccnc2C)c2ccccc21", "note": "(configuration not stated)", "INHIBITION": -9.8},
      {"smiles": "O=C(CN1CC(c2nc(C3CC3)no2)C1)NCC1CCCO1", "note": "(configuration not stated)", "INHIBITION": 48},
      {"smiles": "CCN1C(=O)C2(CCOCC2)c2cc(NC(=O)c3cnccn3)ccc21", "INHIBITION": -28.8},
      {"smiles": "CC(CNC(=O)CCc1ccco1)N1CCc2sccc2C1", "note": "(configuration not stated)", "INHIBITION": 42.5},
      {"smiles": "Cc1nccc([C@@H]2C[C@@H]3CCN(S(=O)(=O)N(C)C)C[C@H]3O2)n1", "INHIBITION": 26.3},
      {"smiles": "COCCN1CC(C(=O)N(C)Cc2csc(C)n2)CC1=O", "note": "(configuration not stated)", "INHIBITION": 57.8},
      {"smiles": "COc1ccc(-c2cc3nc(CCNC(=O)C4CC4)nn3cn2)cc1", "INHIBITION": 8.915},
      {"smiles": "O=C(O)c1ccccc1-c1ccc(Cn2c(=O)cc[nH]c2=O)cc1", "INHIBITION": 2.55},
      {"smiles": "CS(=O)(=O)Nc1ccn(Cc2cccc(F)c2)n1", "INHIBITION": 49.1},
      {"smiles": "O=C1COC2(CCN(Cc3ccncc3)CC2)CN1c1ccccc1", "INHIBITION": -27.4},
      {"smiles": "O=C1CN(Cc2cn(CC3CCN(C4CCSCC4)CC3)nn2)CCN1", "INHIBITION": 32.2},
      {"smiles": "CCC(C)N1CCC2(CC1)CN(c1cncnc1)C(=O)CO2", "note": "(configuration not stated)", "INHIBITION": 3.25}
    ]}
  ]
}
